Bioassay records (PubChem BioAssay)
HTT-AS act: HTT-AS promoter activation; AID 1508624; HEK293 HTT-AS promoter firefly luciferase reporter, 24 h; response scale: percent change from vehicle, -100% = no light; Potency, µM (doses to about 57.5 µM), hits mostly activators; hit rate 0.24% among 48,000; also: nearly all actives have a fitted effect of over 55% in size
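Firefly luciferase signal from promoter-reporter HEK293 cells was scaled between vehicle (0%) and zero RLU (-100%). Compounds were tested at final concentrations of up to 57.5 uM over 24 h at 37 degrees C. PTC124 at 50 uM final served as control inhibitor.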
GALC G270D up: enhancers of human galactocerebrosidase G270D mutant activity in cells. P54803. 145M-Twi-hGALC-G270D cells (Twitcher mouse brain line with human GALC G270D), HMU-beta-Gal fluorescence, 48 h. Potency, µM (highest dose often 57.5 µM), actives largely listed as activators. hit rate 0.1% among 45,000. AID 1159614; also: nearly all actives have a fitted effect of over 65% in size
Target sequence (P54803 whole entry G286D): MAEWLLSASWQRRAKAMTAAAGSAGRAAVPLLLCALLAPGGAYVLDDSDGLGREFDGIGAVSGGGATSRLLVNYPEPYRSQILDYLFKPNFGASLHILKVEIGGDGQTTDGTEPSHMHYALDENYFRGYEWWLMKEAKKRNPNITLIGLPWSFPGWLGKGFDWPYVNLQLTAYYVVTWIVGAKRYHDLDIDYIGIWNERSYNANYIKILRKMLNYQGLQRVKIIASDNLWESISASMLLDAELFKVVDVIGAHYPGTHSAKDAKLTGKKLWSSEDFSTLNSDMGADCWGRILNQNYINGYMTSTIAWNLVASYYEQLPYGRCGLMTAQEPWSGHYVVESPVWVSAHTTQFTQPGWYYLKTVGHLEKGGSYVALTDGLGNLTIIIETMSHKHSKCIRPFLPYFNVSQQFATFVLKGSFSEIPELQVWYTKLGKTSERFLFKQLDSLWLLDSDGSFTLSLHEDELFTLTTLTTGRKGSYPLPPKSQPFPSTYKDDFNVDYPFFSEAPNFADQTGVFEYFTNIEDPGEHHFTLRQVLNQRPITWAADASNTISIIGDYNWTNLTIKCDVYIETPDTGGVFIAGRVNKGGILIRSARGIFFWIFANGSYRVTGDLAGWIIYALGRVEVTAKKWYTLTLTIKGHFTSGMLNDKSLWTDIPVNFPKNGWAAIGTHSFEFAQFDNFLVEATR
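Mutant human GALC (G270D), stably expressed in a Twitcher mouse brain cell line lacking endogenous GALC, is measured in live-treated cells via 6-hexadecanoylamino-4-methylumbelliferyl-β-galactoside hydrolysis (0.1 mM final, pH 5.2) with fluorescent detection.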
HTT promoter inh: inhibits huntingtin promoter activity | Potency, µM (series often up to 57.5 µM), most hits filed as inhibitors | hit rate 0.93% among 48,000 | HEK293 HTT promoter firefly luciferase reporter, 24 h; also: nearly all actives have a fitted effect of over 50% in size
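HEK293 cells carrying firefly luciferase reporters were seeded at 2,500 per well in Opti-MEM and cultured for 24 h. They were then treated with compounds at up to 57.5 uM final for 24 h at 37 degrees C before Dual-Glo luminescence readout.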
NTMT1 inh: inhibitors of human N-terminal methyltransferase NTMT1; NTMT1 MTase-Glo SAH luminescence, purified enzyme; hit rate 2.5% among 59,000; Potency, µM (doses to about 114 µM), actives largely listed as inhibitors; also: nearly all actives have a fitted effect of over 65% in size
A number is an active result; 0 = inactive; ? = inconclusive; - = no result shown; ! = a repeat was not active; [ ] = dose if it differs, or a comment. Shown are actives, neighbours in structure and some others; about 2.7% of the full set was active somewhere. Calls follow the shape of the dose curve; as a rule, active = well fitted curve in the direction sought with a large enough effect; inconclusive = small, poorly fitted or top-dose-only effect, or another doubt; inactive = no such curve, though single readings can be large; an effect the other way counts as inactive or inconclusive.

SMILES	HTT-AS act	GALC G270D up	HTT promoter inh	NTMT1 inh
CCc1ccccc1NC(=O)Cn1nc(-c2cc(C)ccc2C)c2c(c1=O)CCCC2	0	0	0	89µM
Cc1ccc(-c2c(C)n3c4c(=O)n(C)c(=O)n(C)c4nc3n2CCO)cc1	0	0	2µM	?
CCOc1ccc(-c2nc(CSCC(=O)NCCc3ccc(OCC)c(OCC)c3)c(C)o2)cc1	0	0	14µM	0
CC1(C)C=Cc2c(ccc3c2[N+]([O-])=C2C3(O)CC34NC(=O)C5(CCCN5C3=O)CC4C2(C)C)O1 (stereo unspecified)	-	-	-	0
CS(=O)(=O)Nc1cccc(-c2cc(F)c(S(=O)(=O)N3CCN(S(=O)(=O)c4ccc5c(c4)OCCO5)CC3)cc2F)c1	-	-	-	18µM
FC(F)(F)c1cc(-c2ccc(CNc3nc(-c4ccccc4C(F)(F)F)nc4ccccc34)cc2)cc(C(F)(F)F)c1	-	-	-	0
CC(C)N(CCCNC(=O)Nc1ccc(C(C)(C)C)cc1)C[C@H]1O[C@@H](n2cc(Br)c3c(N)ncnc32)[C@H](O)[C@H]1O	0	-	?	19µM
COc1ccccc1N1CCN(c2ncc3c(n2)CCN(Cc2ccccc2F)C3)CC1	0	0	0	0
CCC(=O)Oc1ccc(/C=C(\C#N)c2nc3ccccc3[nH]2)cc1OC	?	0	0	25µM
C(=C/c1cccs1)/c1ccncc1	-	-	-	0
CC(=O)N1c2c(cc(Br)cc2S(=O)(=O)Nc2ccc(OC(F)(F)F)cc2)CC1C (stereo unspecified)	0	0	25µM	0
CCc1nc(SC)ncc1C(=O)N1CCN(c2cc(C)ccc2C)CC1	0	0	0	89µM
O=C(Nc1cccnc1)c1cccs1	-	-	-	0
Oc1ccc(C2CCN(c3ccnc4ccccc34)CC2)cc1O	0	-	?	10µM!
Cc1cccc(NC(=O)Cn2cc(C(=O)c3ccco3)c3ccccc32)c1C	0	0	?	79µM
CCOc1ccc(CCNC(C)=O)cc1OCC	-	-	-	50µM
O=c1oc2c(O)c(O)cc3c(=O)oc4c(O)c(O)cc1c4c23	0	0	0	3.5µM!
O=C(c1ccc2c(c1)ncn2-c1ccccc1)N1CCCCC1	-	-	-	0
NC(=O)c1c(OCc2c(F)cc(Br)cc2F)nsc1NC(=O)NCCCCN1CCCC1	0	-	0	30µM!
CCn1c(=O)n([C@H]2CCCN(c3nccc(-c4cc5ccccc5o4)n3)C2)c2ccccc21	-	-	-	0
CCOc1ccc(CCNC(=O)c2cc3sccc3n2CCN2CCN(C)CC2)cc1OCC	-	-	-	0
Cc1ccc(S(=O)(=O)Nc2ccccc2C(=O)Nc2nc(-c3ccccc3)co2)cc1	-	-	-	0
CCc1cnn2c(NCc3ccc[n+]([O-])c3)cc(N3CCCCC3CCO)nc12 (stereo unspecified)	-	-	-	0
NC(=O)c1cccc2cn(-c3ccc([C@@H]4CCCNC4)cc3)nc12	0	-	0	32µM!
Nc1nc2c(c(=O)[nH]1)C[C@@H](CCc1ccc(C(=O)N[C@@H](CCC(=O)O)C(=O)O)cc1)CN2	-	-	-	0
SMILES	HTT-AS act	GALC G270D up	HTT promoter inh	NTMT1 inh
Cc1ccc(NC(=O)c2cnc(N3CCCCC3)c3ccccc23)c(C)c1	0	0	0	0
Cc1ccc(Cl)cc1NC(=O)c1cnc(N2CCCCC2)c2ccccc12	0	0	0	89µM
COc1ccc(-c2c(C)c(C(=O)NN3CCCCC3)nn2-c2ccc(Cl)cc2Cl)cc1	-	-	-	0
COc1cc(/C=C(\C#N)c2nc3ccccc3[nH]2)ccc1OCc1ccccc1F	0	0	?	0
COCCN(C)Cc1ccc2nc3sc(C(=O)N(C)C4CCCCC4)cn3c2c1	-	-	-	0
Cc1ccc(NC(=O)CSc2nccn2Cc2ccco2)cc1Cl	13µM	0	0	0
CCN(CCCNC(=O)c1cc2cc3ccc(OC)cc3nc2s1)c1ccccc1	0	0	0	89µM
Cc1ccc(-c2nc3ccccn3c2Nc2ccc3c(c2)OCO3)o1	0	0	0	16µM
COc1cc(O)c(C(CC(=O)N2CCCCCC2)c2ccc3c(c2)OCO3)c(OC)c1 (stereo unspecified)	-	-	-	0
COc1ccc(C)cc1NC(=O)Cn1c(=O)cc(C)c2c(C)nn(C)c21	0	0	2µM	0
COc1ccc(CNC(=O)CSc2ncc(S(=O)(=O)c3ccc(Br)cc3)c(=O)[nH]2)cc1	0	0	0	0
Cc1cnc(-c2ccccc2C(C)C)nc1NCC1CCN(c2cnccn2)CC1	-	-	-	0
O=c1c(-c2ccc(O)cc2)coc2cc(OC3O[C@H](CO)[C@H](O)[C@H](O)[C@H]3O)cc(O)c12 (stereo partly specified)	0	-	0	24µM
CCN(CC)C(=S)SSC(=S)N(CC)CC	0	0	?	3.5µM!
